Laboratory results as given in PubChem BioAssay (NCATS).
Results filed as inconclusive are left out. Activity calls are given as the source filed them. Unless noted, the call rests on the fitted dose curve. Residues, ends and D or L forms follow the SMILES beside them.

Experiments:
[1] = qHTS for Inhibitors of the Functional Ribonucleoprotein Complex (vRNP) of Lassa (LASV) Arenavirus: LASV Primary Screen - GLuc reporter signal (AID 1347082; calls by dose curve; tested in HEK293 reporter line; further: nearly all actives have a fitted effect of over 60% in size; on activity change, negative = inhibition: series mostly up to about 57 µM)
[2] = qHTS for Inhibitors of the Functional Ribonucleoprotein Complex (vRNP) of Lassa (LASV) Arenavirus: Viability assay - alamar blue signal for LASV Primary Screen (AID 1347083; calls by dose curve; tested in HEK293 reporter line; further: nearly all actives have a fitted effect of over 80% in size; on activity change, negative = reduced viability: series mostly up to about 57 µM)
[3] = qHTS for Inhibitors of the Functional Ribonucleoprotein Complex (vRNP) of Lymphocytic Choriomeningitis Arenaviruses (LCMV): Viability assay - alamar blue signal for LCMV Primary Screen (AID 1347085; calls by dose curve; tested in HEK293 reporter line; further: nearly all actives have a fitted effect of over 80% in size; on activity change, negative = lower viability: series mostly up to about 57 µM)
[4] = biological target: Nucleoprotein (Lymphocytic choriomeningitis virus (strain Armstrong)) (UniProt P09992); experiment: qHTS for Inhibitors of the Functional Ribonucleoprotein Complex (vRNP) of Lymphocytic Choriomeningitis Arenaviruses (LCMV): LCMV Primary Screen - GLuc reporter signal (AID 1347086); further: nearly all actives have a fitted effect of over 70% in size; on activity change, negative = inhibition: series mostly up to about 57 µM
On the % scale 0 is the no-effect control and ±100 the full control effect; potency means the concentration at half of the fitted maximal effect.

Chain of Nucleoprotein (Lymphocytic choriomeningitis virus (strain Armstrong)) (P09992 whole entry, looked up): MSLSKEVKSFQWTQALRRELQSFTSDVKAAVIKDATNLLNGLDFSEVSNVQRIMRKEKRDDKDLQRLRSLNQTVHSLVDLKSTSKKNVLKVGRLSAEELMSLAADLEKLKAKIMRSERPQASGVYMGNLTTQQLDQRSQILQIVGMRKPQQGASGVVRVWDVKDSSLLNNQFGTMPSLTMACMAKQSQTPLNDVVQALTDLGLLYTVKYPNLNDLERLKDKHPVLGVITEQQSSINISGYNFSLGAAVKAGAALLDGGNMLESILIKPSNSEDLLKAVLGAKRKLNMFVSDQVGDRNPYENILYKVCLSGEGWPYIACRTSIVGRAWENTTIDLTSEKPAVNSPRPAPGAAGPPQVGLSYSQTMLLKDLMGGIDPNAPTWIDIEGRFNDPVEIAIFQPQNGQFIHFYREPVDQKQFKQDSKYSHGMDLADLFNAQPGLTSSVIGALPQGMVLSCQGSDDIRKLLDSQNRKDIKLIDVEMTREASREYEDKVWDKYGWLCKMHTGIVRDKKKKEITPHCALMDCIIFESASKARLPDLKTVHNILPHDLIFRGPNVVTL

C#CCC(Cc1cnc2nc(N)nc(N)c2n1)c1ccc(C(=O)N[C@@H](CCC(=O)O)C(=O)O)cc1 (some centres not stated)
active: Potency [1] 544 nM | Potency [2] 273 nM | Potency [3] 217 nM | Potency [4] 306 nM

CCOC(=O)/C=C(C)/C=C/C=C(C)/C=C/c1c(C)cc(OC)c(C)c1C
inactive: Potency [1] | Potency [2] | Potency [3] | Potency [4]

O=C(CO)[C@@H](O)[C@H](O)[C@@H](O)CO
inactive: Potency [1] | Potency [2] | Potency [3] | Potency [4]

CC(C)NCC(O)c1ccc(NS(C)(=O)=O)cc1 (configuration not stated)
inactive: Potency [1] | Potency [2] | Potency [3] | Potency [4]

COc1cc(/C=C/C(=O)O[C@H]2CC[C@]34C[C@]35CC[C@]3(C)[C@@H]([C@H](C)CCC=C(C)C)CC[C@@]3(C)[C@@H]5CC[C@H]4C2(C)C)ccc1O
inactive: Potency [1] | Potency [2] | Potency [3] | Potency [4]

CO[C@@]1(NC(=O)C(C(=O)O)c2ccc(O)cc2)C(=O)N2C(C(=O)O)=C(CSc3nnnn3C)CO[C@@H]21 (some centres not stated)
inactive: Potency [1] | Potency [2] | Potency [3] | Potency [4]

NS(=O)(=O)c1cc(C2(O)NC(=O)c3ccccc32)ccc1Cl (configuration not stated)
inactive: Potency [1] | Potency [2] | Potency [3] | Potency [4]

FC(F)(F)c1ccccc1-n1ccnc1
inactive: Potency [1] | Potency [2] | Potency [3] | Potency [4]

CN1C(C(=O)Nc2ccccn2)=C(O)c2sccc2S1(=O)=O
inactive: Potency [1] | Potency [2] | Potency [3] | Potency [4]

CCn1cc(C(=O)O)c(=O)c2cc(F)c(N3CCNC(C)C3)c(F)c21 (configuration not stated)
inactive: Potency [1] | Potency [2] | Potency [3] | Potency [4]

CC(C)=CCC/C(C)=C/CO
inactive: Potency [1] | Potency [2] | Potency [3] | Potency [4]

CN1C(C(=O)Nc2ccccn2)=C(O)c2ccccc2S1(=O)=O
inactive: Potency [1] | Potency [2] | Potency [3] | Potency [4]

O=C(COCCOCCOCC(=O)Nc1c(I)cc(I)c(C(=O)O)c1I)Nc1c(I)cc(I)c(C(=O)O)c1I
inactive: Potency [1] | Potency [2] | Potency [3] | Potency [4]

CCCCCCCCCCCCOCCO
inactive: Potency [1] | Potency [2] | Potency [3] | Potency [4]

O=C(O)CSCC(=O)NC1CCSC1=O (configuration not stated)
inactive: Potency [1] | Potency [2] | Potency [3] | Potency [4]

CC(=O)SCC(CC(=O)c1ccc(C)cc1)C(=O)O (configuration not stated)
inactive: Potency [1] | Potency [2] | Potency [3] | Potency [4]

O=C(CCCl)NCc1ccccc1
inactive: Potency [1] | Potency [2] | Potency [3] | Potency [4]

C[C@]12C=CC(=O)C=C1CC[C@@H]1[C@@H]2[C@@H](O)C[C@@]2(C)[C@H]1CC[C@]2(O)C(=O)CO
inactive: Potency [1] | Potency [2] | Potency [3] | Potency [4]

C#CCN[C@@H]1CCc2ccccc21
inactive: Potency [1] | Potency [2] | Potency [3] | Potency [4]

CNCc1ccccc1
inactive: Potency [1] | Potency [2] | Potency [3] | Potency [4]

Cc1cc(O)c2c(O)c3c(O)cccc3cc2c1
inactive: Potency [1] | Potency [2] | Potency [3] | Potency [4]

CCC(Cc1c(I)cc(I)c(N)c1I)C(=O)O (configuration not stated)
inactive: Potency [1] | Potency [2] | Potency [3] | Potency [4]

Cn1c([N+](=O)[O-])cnc1COC(N)=O
inactive: Potency [1] | Potency [2] | Potency [3] | Potency [4]

COC(=O)/C=C(/C)N
inactive: Potency [1] | Potency [2] | Potency [3] | Potency [4]

CC(=O)N/N=C/c1ccc([N+](=O)[O-])o1
inactive: Potency [1] | Potency [2] | Potency [3] | Potency [4]

CCC(=O)c1c(O)cc(O)cc1O
inactive: Potency [1] | Potency [2] | Potency [3] | Potency [4]

O=C(O)CCCCC1CCSS1 (configuration not stated)
inactive: Potency [1] | Potency [2] | Potency [3] | Potency [4]

COC(=O)[C@H](Cc1ccccc1)NC(=O)[C@@H](N)CC(=O)O (H-Asp-Phe-OMe)
inactive: Potency [1] | Potency [2] | Potency [3] | Potency [4]

O=C(O)Cc1ccc(OCCNC[C@H](O)c2ccccc2)cc1
inactive: Potency [1] | Potency [2] | Potency [3] | Potency [4]

COc1cc(O)cc(O)c1
inactive: Potency [1] | Potency [2] | Potency [3] | Potency [4]

Nc1nc(-c2ccccc2)c(Br)c(=O)[nH]1
inactive: Potency [1] | Potency [2] | Potency [3] | Potency [4]

NS(=O)(=O)c1ccc(C(=O)O)cc1
inactive: Potency [1] | Potency [2] | Potency [3] | Potency [4]

Cc1c(C(C)C)c(=O)n(-c2ccccc2)n1C
inactive: Potency [1] | Potency [2] | Potency [3] | Potency [4]

COc1ccc(-c2ccc3cc(C(=O)O)ccc3c2)cc1C12CC3CC(CC(C3)C1)C2
inactive: Potency [1] | Potency [2] | Potency [3] | Potency [4]

CN1[C@@H]2CCC[C@@H]1CC(NC(=O)c1nn(C)c3ccccc13)C2 (some centres not stated)
inactive: Potency [1] | Potency [2] | Potency [3] | Potency [4]

Cc1ccc(Nc2nccc(N(C)c3ccc4c(C)n(C)nc4c3)n2)cc1S(N)(=O)=O
inactive: Potency [1] | Potency [2] | Potency [3] | Potency [4]

O=C(O)c1c(O)c(-c2ccccc2)nc2ccccc12
inactive: Potency [1] | Potency [2] | Potency [3] | Potency [4]

Cc1ccc(S(=O)(=O)NC(=O)NC2CCCCC2)cc1
inactive: Potency [1] | Potency [2] | Potency [3] | Potency [4]

CC(C)COC(=O)c1ccc(N)cc1
inactive: Potency [1] | Potency [2] | Potency [3] | Potency [4]

CCN1CCC[C@H]1CNC(=O)c1cc(S(N)(=O)=O)ccc1OC
inactive: Potency [1] | Potency [2] | Potency [3] | Potency [4]

CC(=O)Nc1ccc(OCC(O)CNC(C)C)cc1 (configuration not stated)
inactive: Potency [1] | Potency [2] | Potency [3] | Potency [4]

O=c1[nH]cnc2[nH]ncc12
inactive: Potency [1] | Potency [2] | Potency [3] | Potency [4]

O=C(O)CN(CCN(CC(=O)O)CC(=O)O)CCN(CC(=O)O)CC(=O)O
inactive: Potency [1] | Potency [2] | Potency [3] | Potency [4]

COc1cc(NS(=O)(=O)c2ccc(N)cc2)nc(C)n1
inactive: Potency [1] | Potency [2] | Potency [3] | Potency [4]

O=C(OCC1(COC(=O)c2cccnc2)CCCC(COC(=O)c2cccnc2)(COC(=O)c2cccnc2)C1O)c1cccnc1
inactive: Potency [1] | Potency [2] | Potency [3] | Potency [4]

COc1ccc(-c2cc(=O)c3c(O)cc(O[C@@H]4O[C@H](CO[C@@H]5O[C@@H](C)[C@H](O)[C@@H](O)[C@H]5O)[C@@H](O)[C@H](O)[C@H]4O)cc3o2)cc1O
inactive: Potency [1] | Potency [2] | Potency [3] | Potency [4]

CCCCC(CC)COC(=O)c1ccccc1O (configuration not stated)
inactive: Potency [1] | Potency [2] | Potency [3] | Potency [4]

C[C@H]1O[C@@H](n2cc(F)c(=O)[nH]c2=O)[C@H](O)[C@@H]1O
inactive: Potency [1] | Potency [2] | Potency [3] | Potency [4]

CCCCCCCCCCOc1cc2c(=O)c(C(=O)OCC)c[nH]c2cc1OCC
inactive: activity change, negative = inhibition [1] -8.32% [at 5.82 µM] | activity change, negative = reduced viability [2] 1.68% [at 5.82 µM] | activity change, negative = lower viability [3] 5.24% [at 5.82 µM] | activity change, negative = inhibition [4] 13.4% [at 5.82 µM]

O=C(O)c1cc(O)c(O)c(O)c1
inactive: Potency [1] | Potency [2] | Potency [3] | Potency [4]

NCCCCCC(=O)O
inactive: Potency [1] | Potency [2] | Potency [3] | Potency [4]

C[C@](N)(Cc1ccc(O)cc1)C(=O)O
inactive: Potency [1] | Potency [2] | Potency [3] | Potency [4]

COc1ccc(/C=N/NC(=O)c2ccncc2)cc1OC
inactive: Potency [1] | Potency [2] | Potency [3] | Potency [4]

CCOc1cc(OCC)c(C(=O)CCC(=O)O)cc1OCC
inactive: Potency [1] | Potency [2] | Potency [3] | Potency [4]

CC1(C)OC(=O)NC1=O
inactive: Potency [1] | Potency [2] | Potency [3] | Potency [4]

Nc1ncnc2c1ncn2Cc1c(F)cccc1Cl
inactive: Potency [1] | Potency [2] | Potency [3] | Potency [4]

CCC(C)(CN(C)C)OC(=O)c1ccccc1 (configuration not stated)
inactive: Potency [1] | Potency [2] | Potency [3] | Potency [4]

CN[C@@H]1[C@H](O)[C@H](NC)[C@H]2O[C@@]3(O)C(=O)C[C@@H](C)O[C@H]3O[C@@H]2[C@H]1O
inactive: Potency [1] | Potency [2] | Potency [3] | Potency [4]

O=C(c1ccccc1)C(O)c1ccccc1 (configuration not stated)
inactive: Potency [1] | Potency [2] | Potency [3] | Potency [4]

Cc1coc2ccccc2c1=O
inactive: Potency [1] | Potency [2] | Potency [3] | Potency [4]

CC(C)(C)NCC(O)COc1cccc2c1C[C@H](O)[C@H](O)C2 (some centres not stated)
inactive: Potency [1] | Potency [2] | Potency [3] | Potency [4]

CCS(=O)(=O)c1ccc(OC)c(C(=O)OC)c1
inactive: Potency [1] | Potency [2] | Potency [3] | Potency [4]

CC(=O)NO
inactive: Potency [1] | Potency [2] | Potency [3] | Potency [4]

CC(C)(C)c1ccc(O)cc1
inactive: Potency [1] | Potency [2] | Potency [3] | Potency [4]

C[N+]1(C)CCCC(OC(=O)C(O)(c2ccccc2)c2ccccc2)C1 (configuration not stated)
inactive: Potency [1] | Potency [2] | Potency [3] | Potency [4]

Cc1cccc(C)c1NC(=O)CN1CCCCCC1
inactive: Potency [1] | Potency [2] | Potency [3] | Potency [4]

CCCC(O)C(CC)CO (configuration not stated)
inactive: Potency [1] | Potency [2] | Potency [3] | Potency [4]

CN[C@@H]1[C@@H](O)[C@@H](O[C@@H]2[C@H](O)[C@H](O[C@H]3OC(CN)=CC[C@H]3N)[C@@H](N)C[C@H]2N)OCC1(C)O (some centres not stated)
inactive: Potency [1] | Potency [2] | Potency [3] | Potency [4]

COc1cc(OC)c(C(=O)CCCN2CCCC2)c(OC)c1
inactive: Potency [1] | Potency [2] | Potency [3] | Potency [4]

Cc1scc2c1N(C(=O)CN1CCN(C)CC1)c1ccccc1NC2=O
inactive: Potency [1] | Potency [2] | Potency [3] | Potency [4]

COC(=O)[C@@H]1[C@H]2C[C@H]3c4[nH]c5ccccc5c4CCN3C[C@@H]2CC[C@@H]1O
inactive: Potency [1] | Potency [2] | Potency [3] | Potency [4]

O=C(O)c1ccc[n+]([O-])c1
inactive: Potency [1] | Potency [2] | Potency [3] | Potency [4]

NS(=O)(=O)c1cc(Cl)c(Cl)c(S(N)(=O)=O)c1
inactive: Potency [1] | Potency [2] | Potency [3] | Potency [4]

Cc1cccc(C)c1NC(=O)c1cc(S(N)(=O)=O)c(Cl)cc1O
inactive: Potency [1] | Potency [2] | Potency [3] | Potency [4]

CCCCCCCC(=O)[O-].CCCCCCCC(=O)[O-].[Zn+2]
inactive: Potency [1] | Potency [2] | Potency [3] | Potency [4]

O=C(O)c1cccnc1
inactive: Potency [1] | Potency [2] | Potency [3] | Potency [4]

O=c1[nH]c(=O)n([C@H]2CCCO2)cc1F
inactive: Potency [1] | Potency [2] | Potency [3] | Potency [4]

Cc1cc2cc3c(C)cc(=O)oc3c(C)c2o1
inactive: Potency [1] | Potency [2] | Potency [3] | Potency [4]
